Only some compounds are listed: those with a hit (about 19% of all), similar ones and a draw of the others.
HT1080NT lethal: qHTS for induction of synthetic lethality in tumor cells producing 2HG: qHTS for the HT-1080-NT fibrosarcoma cell line. HT-1080-NT fibrosarcoma viability, CellTiter-Glo ATP luminescence, 48 h. Potency, µM (doses to about 46.1 µM), for inactives: at the top dose activity, negative = less viability, hits mostly cytotoxic. actives 1.6% (n = 360,000);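 also: NT is the 2HG producing partner of a matched IDH1 knockdown line; potency is read from the fitted curve at half-maximal effect; 0% = DMSO-treated cells and -100% = media-only wells without cells; nearly all actives have a fitted effect of over 55% in size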
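Luminescent CellTiter-Glo readout after 48 hours of compound exposure at 37 degrees C defined viability of HT-1080-NT cells. Activity was normalized to DMSO wells and cell-free media wells; concentration-response curves were fitted and assigned curve classes.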
ELG1 DNA repair: qHTS screen for small molecules that inhibit ELG1-dependent DNA repair in human embryonic kidney (HEK293T) cells expressing luciferase-tagged ELG1. HEK293T ELG1-luciferase reporter, luminescence, 16 h; DNA damage induced by 5-fluorouridine. Potency, µM (series often up to 46.1 µM), inactives show at the highest dose activity change, negative = inhibition, usual class: inhibitors. AID 504467, 2011. actives 2.3% (n = 330,000); also: potency is read from the fitted curve at half-maximal effect; nearly all actives have a fitted effect of over 55% in size
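5-Fluorouridine DNA damage + compound/DMSO, 2,000 cells/well, 16 h, 37 °C/5% CO2. ONE-Glo, 30 min RT, luminescence. Readout = decrease in reporter signal.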
HT1080 IDH1KD tx: qHTS for induction of synthetic lethality in tumor cells producing 2HG: qHTS for the HT-1080-IDH1KD cell line. HT-1080 IDH1 knockdown viability, ATP luminescence, 48 h. Potency, µM (series often up to 46.1 µM), without a hit: top-dose activity, negative = toxicity, usual class: cytotoxic. actives 2% (n = 360,000);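 also: potency is read from the fitted curve at half-maximal effect; 0% = DMSO wells and -100% = cell-free medium wells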
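In this qHTS, HT-1080 cells depleted of IDH1 are exposed for 48 h at 37 °C to compound titrations. Toxicity is scored from CellTiter-Glo luminescence, with DMSO as full viability and medium alone as none.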
IL-1B inflam inh: qHTS for Inhibitors of Inflammasome Signaling: IL-1-beta AlphaLISA Primary Screen. actives 4.7% (n = 360,000). AID 743279, 2014. THP-1 LPS/ATP IL-1B secretion, AlphaLISA, 16 h; stronger effect = lower value. activity change, % at 57.5 µM; in the data active = activity change below about -50%; inconclusive = mostly about -30% to -49%
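THP-1 cells pretreated 1 hr with compounds (up to 57.5 uM final), then stimulated with LPS (250 ng/mL final) plus ATP (1.25 mM final); secreted IL-1B measured by AlphaLISA after 16 hr, decreased signal indicating inhibition.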
TDP1 cell CPT: qHTS for Inhibitors of human tyrosyl-DNA phosphodiesterase 1 (TDP1): qHTS in cells in presence of CPT | chicken DT40 Tdp1-/-;hTDP1 cells + 20 nM CPT, ATP luminescence, 48 h | Potency, µM (titrated, usually from 46.2 µM), without a hit: at the highest dose activity change, negative = growth inhibition, usual class: inhibitors | actives 12% (n = 420,000); also: potency is read from the fitted curve at half-maximal effect; nearly all actives have a fitted effect of over 55% in size
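Chicken DT40 Tdp1-/- cells stably complemented with human TDP1 were seeded at 400 cells/well in medium containing 20 nM camptothecin, exposed to pin-transferred compounds, and grown at 37 °C for at least 48 hr. Viability was read as ATP luminescence.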
TDP1 cell noCPT: qHTS for Inhibitors of human tyrosyl-DNA phosphodiesterase 1 (TDP1): qHTS in cells in absence of CPT | AID 686978, 2013 | Potency, µM (doses to about 46.2 µM), inactives show at the top dose activity change, negative = growth inhibition, usual class: inhibitors | DT40 Tdp1-/- hTDP1 cells, no CPT, ATP luminescence, 48 h | actives 15% (n = 420,000); also: potency is read from the fitted curve at half-maximal effect; nearly all actives have a fitted effect of over 55% in size
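Compound effects on proliferation are scored in DT40 Tdp1-/-;hTDP1 cells in the absence of CPT. ATP levels (CellTiter-Glo luminescence) are recorded after a ≥48 hr, 37 °C incubation.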
* hit, by the source's call; i = inactive; u = inconclusive; x = not tested or not shown. Unless noted, calls follow the shape of the dose curve; as a rule, active = well fitted curve in the direction sought with a large enough effect; inconclusive = small, poorly fitted or top-dose-only effect, or another doubt; inactive = no such curve, though single readings can be large; an effect the other way counts as inactive or inconclusive. Unless noted, % is scaled to controls: 0 for no effect and ±100 for the full control effect.

SMILES	HT1080NT lethal	ELG1 DNA repair	HT1080 IDH1KD tx	IL-1B inflam inh	TDP1 cell CPT	TDP1 cell noCPT
C=C(C)Cn1c(N2CCN(c3ccc(OC)cc3)CC2)nc2c1c(=O)n(C)c(=O)n2C	-15.6%	u	-17.2%	-10.6	16.4µM*	13µM*
CCN(CC)C(=O)c1[nH]cnc1C(=O)Nc1ccc(Cl)cc1	6.8%	-0.8%	6.2%	-9.1	-1.9%	-0.6%
COc1cc2sc3cc(NCc4ccc(C)o4)ccc3c(=O)c2cc1OC	-0.8%	u	1.6%	-68.8*	u	14.6µM*
Oc1ccc(N2CCN(c3ccnc4cc(Cl)ccc34)CC2)cc1	-23.7%	u	-21.9%	-11.5	u	23.1µM*
Cc1ncc(CO)c(/C=N/NC(=S)Nc2ccc(Cl)c(Cl)c2)c1O	-13.4%	u	-27.9%	29.3	16.4µM*	13µM*
CCOC(=O)c1c(S(=O)(=O)N2CCCC(C(=O)NCc3ccccc3OC)C2)c(C)n(C)c1C (stereo unspecified)	x	x	x	x	-24.5%	-1.4%
COc1ccc(C(=O)N/N=C/C(=O)c2ccccc2)cc1	7.8%	u	4.3%	-3.1	-21.9%	2.4%
COC(=O)CCN1CCC2CC1c1cc(N3CCCCC3)ccc12 (stereo unspecified)	-1.0%	x	0.2%	3.3	-3.7%	-8.4%
COc1cccc(CNC(C)C(=O)Nc2ccc3c(c2)OCCO3)c1 (stereo unspecified)	0.7%	16.1%	-1.4%	-60.7*	0.4%	-10.8%
O=C(Cc1nnc(NC(=O)Nc2ccccc2)s1)Nc1ccccc1	-4.1%	-8.2%	-0.9%	0.0	-1.2%	-0.8%
CCn1c(-c2cc(-c3ccccc3OC)nc3ccccc23)n[nH]c1=S	-7.7%	16.4µM*	4.0%	1.7	-21.1%	u
CC(C)NC(=S)N/N=C1\CCCCc2ccccc21	9.5%	u	-3.6%	12.0	u	20.6µM*
CC(C)CNc1nc2c(c(=O)n(C)c(=O)n2C)n1Cc1cccc(Br)c1	-1.4%	u	-11.1%	3.4	20.6µM*	23.1µM*
COc1ccc(CC(N)c2csc(Nc3cc(NCc4ccco4)ncn3)n2)cc1 (stereo unspecified)	u	x	u	-51.1*	u	13µM*
c1ccn2cc(-c3ccc4c(c3)OCCO4)nc2c1	u	u	u	-5.2	14.6µM*	25.9µM*
O=C(Cn1c2ccccc2c(=O)c2ccccc21)Nc1cccc(F)c1	-2.6%	4.3%	-6.7%	13.1	16.4µM*	u
Cc1ccc(NC(=O)Cn2c(=O)n(CCc3ccccc3)c(=O)c3c4c(sc32)CCCC4)cc1C	x	x	x	x	8.2%	-3.2%
CCn1c(=NC(=O)CS(=O)(=O)c2ccc(C)cc2)sc2cccc(OC)c21	3.2%	-18.7%	1.6%	-7.8	u	16.4µM*
CCn1c(=O)c2ccccc2n(Cc2cccc([N+](=O)[O-])c2)c1=O	-3.7%	-0.2%	-4.3%	-50.3*	1.8%	u
CCc1ccccc1S(=O)(=O)Cc1ccc(C(=O)NCCc2ccc(C)cc2)o1	x	x	x	x	u	29.1µM*
O=C(O)CC(CC(=O)O)c1ccc2c(c1)OCO2	x	x	x	x	3.9%	-24.5%
Cc1ccc(-c2nnc(Nc3ccc4c(c3)OCO4)c3ccccc23)cc1S(N)(=O)=O	-27.0%	16.4µM*	-27.3%	-16.5	u	u
CC(C)N1CCc2c(sc(NC(=O)c3ccc(C(=O)c4ccccc4)cc3)c2C(N)=O)C1	20.6µM*	u	18.4µM*	-98.1*	u	23.1µM*
CC(=O)N1c2ccc(S(=O)(=O)N3CCCCCC3)cc2CC1C(=O)NCc1ccccc1F (stereo unspecified)	x	x	x	x	-30.9%	-17.9%
COc1ccc(C(C)=O)cc1CSc1nnc(Nc2ccc(C)cc2)s1	u	u	u	-66.5*	u	23.1µM*
SMILES	HT1080NT lethal	ELG1 DNA repair	HT1080 IDH1KD tx	IL-1B inflam inh	TDP1 cell CPT	TDP1 cell noCPT
CCCC[P+](CCCC)(CCCC)Cc1ccc(NC(=O)[C@@H](Cc2ccc3ccccc3c2)NC(=NC2CCCCC2)NC2CCCCC2)cc1	x	x	x	x	13.3µM*	16.8µM*
CCOC(=O)C1CCCN(c2nc3ccccc3nc2C(C#N)C(=O)OCCOC)C1 (stereo unspecified)	-5.5%	-26.5%	-8.2%	-18.0	u	20.6µM*
Cn1c2c(c(=O)n(C)c1=O)C(C(F)(F)F)(C(F)(F)F)N=C(c1ccccc1Cl)N2	-16.9%	u	-6.8%	22.2	23.1µM*	u
COc1cc2c(cc1NC(=O)C1CCCO1)oc1ccccc12 (stereo unspecified)	u	u	u	-4.6	u	u
CCOC(=S)SCC(=O)N1CCc2cc(OC)ccc2C1C1C(=O)CCCC1=O (stereo unspecified)	u	-6.1%	23.1µM*	90.7	u	18.4µM*
COc1ccccc1CNC(=O)C(=O)NCC1CCCN1S(=O)(=O)c1cccs1 (stereo unspecified)	1.7%	-4.7%	0.0%	9.9	u	u
O=C1NC[C@H](Cc2ccc(O)cc2)N(C[C@H]2CCCN2C[C@H](Cc2ccc(O)cc2)N2C[C@H](Cc3ccc(O)cc3)N(CCc3ccccc3)C(=O)C2=O)C1=O	12.9%	x	4.7%	-3.6	-14.2%	-0.3%
O=[N+]([O-])c1ccc(-c2cnc3ccccc3n2)cc1	16.0%	u	16.0%	13.4	-8.8%	-5.8%
COc1cc(NS(=O)(=O)c2ccc(NC(=O)c3ccccc3C(=O)O)cc2)nc(OC)n1	x	x	x	x	10.4%	4.8%
c1ccc(CSc2ncn(-c3ccccc3)n2)cc1	2.9%	u	-1.8%	-28.5	7.6%	-4.3%
c1ccc2oc(-c3[nH]ncc3CN3CCSCC3)cc2c1	-2.7%	-0.4%	-2.6%	-23.6	u	-26.7%
Cc1oc(=O)oc1CN1CCN(c2cc3c(cc2F)c(=O)c(C(=O)O)c2n3C(C)S2)CC1 (stereo unspecified)	x	x	x	x	-21.7%	-11.0%
COc1ccc(CC(N)c2csc(Nc3cnccn3)n2)cc1 (stereo unspecified)	-12.6%	x	-28.9%	-4.5	u	u
CC(C)(C)OC(=O)C[C@H]1C/C=C\C[C@H](CC(=O)NCCO)C(=O)N[C@@H](c2ccccc2)COC1=O	8.2%	-28.6%	12.9%	20.2	-14.9%	-14.7%
Cc1ccc(C)c(-c2nnc(NC(=O)CCS(=O)(=O)c3ccc(F)cc3)o2)c1	12.5%	14.3%	1.0%	2.3	u	u

Compound activity: PubChem, National Center for Advancing Translational Sciences (NCATS)
